Source: PubChem BioAssay (Tox21)
Several values for one entry are separate records, joined by “and”; a condition that tells them apart may be missing. Equal values may be shown once. Inconclusive results are not listed. Values without a mark were called inactive. Activity calls are given as the source filed them. Calls follow the shape of the dose curve; as a rule, active = well fitted cell-killing curve with a large enough effect in the repeat runs; inconclusive = weak or mixed curves, or effect the other way; inactive = flat fitted curve, though single readings scatter.

Assay: cAMP Responsive Elements (CRE) small molecule antagonists, cell-based qHTS assay: qHTS cell viability counter screen (AID 2060913); also: nearly all actives have a fitted effect of over 40% in size
Conditions: CRE-bla HEK293T viability, CellTiter-Glo luminescence, 5 h; series mostly up to 92.4 µM; viability change, negative = cytotoxic: at the top concentration
Summary of the method: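 Cytotoxicity read in the same wells as the CRE-bla HEK293T antagonist assay: after 3 h compound with 0.25 uM NKH477 final and 2 h beta-lactamase substrate, CellTiter-Glo luminescence measured.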
% is scaled to controls: 0 for no effect and ±100 for the full control effect; potency is read from the fitted curve at half-maximal effect.

SMILES | viability change, negative = cytotoxic | Potency
OC(c1ccc(F)cc1)(c1cncnc1)c1ccccc1Cl (centres undefined) | 2.2% | –
CCOP(O)OCC | -1.76% | –
CC(C)N(C(=O)SCC(Cl)=C(Cl)Cl)C(C)C | -8.24% | –
CC(=O)O[C@H]1CC[C@@]2(C)C(=CC[C@@H]3[C@@H]2CC[C@]2(C)C(=O)CC[C@@H]32)C1 | 0.633% | –
ClC1=C(Cl)[C@]2(Cl)[C@@H]3[C@@H](Cl)[C@H](Cl)C[C@@H]3[C@@]1(Cl)C2(Cl)Cl | -9.42% | –
COc1cccc(C=O)c1 | 0.992% | –
O=C1c2ccccc2C(=O)N1SC(Cl)(Cl)Cl | – | inactive
COC(C)(C)CCCC(C)C/C=C/C(C)=C/C(=O)OC(C)C (centres undefined) | – | inactive
Oc1cc(Cl)c(Cl)c(Cl)c1 | – | 51.7 µM (active)
CNC(=O)O/N=C(\C)C(C)S(C)(=O)=O (centres undefined) | -13.7% [at 872 µM] | –
O=[N+]([O-])/C=C/c1ccccc1 | -10.6% | –
CCSC(C)CC1CC(=O)C(/C(CC)=N/OC/C=C/Cl)=C(O)C1 (centres undefined) | 1.26% [at 42.5 µM] | –
COc1cccc2c1C(=O)c1c(O)c3c(c(O)c1C2=O)C[C@@](O)(C(=O)CO)CC3OC1CC(N2CCOC(OC)C2)C(O)C(C)O1 (some centres undefined) | 10.2% [at 42.5 µM] | –
NNc1ccccc1 | – | inactive
O=[N+]([O-])c1cc(C(F)(F)F)cc([N+](=O)[O-])c1Cl | -8.62% | –
COc1cc(CC#N)cc(OC)c1OC | -0.238% [at 42.5 µM] | –
CCCCC(CC)COC(=O)c1ccccc1C(=O)OCC(CC)CCCC (centres undefined) | -0.216% | –
C[C@H]1C(=O)O[C@@H]2CCN3CC=C(COC(=O)[C@](C)(O)[C@]1(C)O)[C@H]23 | – | inactive
COP(N)(=S)Oc1ccccc1C(=O)OC(C)C (centres undefined) | 7.77% | –
O=CCCl | -0.645% | –

SMILES | viability change, negative = cytotoxic | Potency
CC(C)[C@H](C(=O)OC(C#N)c1cccc(Oc2ccccc2)c1)c1ccc(OC(F)F)cc1 (some centres undefined) | -19.2% | –
ClCCCN1CCN(c2cccc(Cl)c2)CC1 | -2.15% [at 42.5 µM] | –
C[C@]12CC[C@H]3[C@@H](CCC4=CC(=O)CC[C@@H]43)[C@@H]1CC[C@@H]2OC(=O)CCc1ccccc1 | -0.961% [at 42.5 µM] | –
COc1cc(N)c(Cl)cc1C(=O)NC1CN2CCC1CC2 (centres undefined) | 5.29% [at 42.5 µM] | –
Brc1ccc(Oc2cc(Br)c(Br)cc2Br)c(Br)c1 | – | inactive
N#Cc1c[nH]cc1-c1cccc2c1OC(F)(F)O2 | -4.03% | –
O=C(Nc1ccccc1)Nc1cnns1 | -10.4% | –
CSc1ccc(C(=O)C(C)(C)N2CCOCC2)cc1 | -11.8% | –
CCCN(CCC)c1c([N+](=O)[O-])cc(S(N)(=O)=O)cc1[N+](=O)[O-] | – | 43 µM (active)
Nc1c(Cl)c(F)nc(OCC(=O)O)c1Cl | -6.16% | –
Nc1cc(Cl)ccc1O | 2.15% | –
Clc1ccc(COC(Cn2ccnc2)c2ccc(Cl)cc2Cl)cc1 (centres undefined) | – | 50.8 µM (active) and 45.1 µM (active)
CCOC(=O)[C@]1(c2ccccc2)Oc2ccccc2[C@@H]1N | -13.3% | –
CCOP(=S)(Oc1cnc(C(C)(C)C)nc1)OC(C)C (centres undefined) | -9.73% | –
CC1COC2(c3ccccc3Cl)c3cc(Cl)ccc3NC(=O)CN12 (centres undefined) | 3.64% [at 42.5 µM] | –
O=S(=O)(O)F | 8.06% | –
Brc1ccc(Oc2ccc(Br)cc2Br)c(Br)c1 | -14.9% | –
Oc1ccccc1Cl | – | inactive
CCC[CH2][Sn]([Cl])([CH2]CCC)[CH2]CCC | – | 3.86 µM (active) and 7.7 µM (active)
